Measured values as given in the supplement of paper PMC10681739.

The sequences below were run against T1, ETS1 (UniProt P14921) (assay: TF binding intensity (PBM fluorescence), negative control probe (arbitrary fluorescence units); higher = stronger binding).
T1 sequence: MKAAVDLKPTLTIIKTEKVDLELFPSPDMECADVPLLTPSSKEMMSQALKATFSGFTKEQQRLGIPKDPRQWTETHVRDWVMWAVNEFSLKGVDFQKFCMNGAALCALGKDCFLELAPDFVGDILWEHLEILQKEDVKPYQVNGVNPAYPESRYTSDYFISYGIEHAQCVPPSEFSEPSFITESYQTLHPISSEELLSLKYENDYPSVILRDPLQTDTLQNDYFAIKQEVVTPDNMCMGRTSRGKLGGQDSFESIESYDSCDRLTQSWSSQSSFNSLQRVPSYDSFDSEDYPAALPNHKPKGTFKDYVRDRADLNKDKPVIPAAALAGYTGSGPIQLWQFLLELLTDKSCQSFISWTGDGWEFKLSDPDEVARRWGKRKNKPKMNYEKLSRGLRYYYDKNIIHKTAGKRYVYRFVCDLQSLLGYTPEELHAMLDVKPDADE
Procedure: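 gcPBM negative-control 36-bp genomic probes lacking TF binding sites. Each was incubated with recombinant human ETS1 or RUNX1 alone and detected by antibody fluorescence. Values are medians over replicate spots (4 spots for the ETS1-RUNX1 arrays, 3 for the ETS1-ETS1 array). The probes sit in constant array flanks that are not printed.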

Sequence	TF binding intensity
CCCTTCGCCATTGCAGCCATGCCACCCCTCCTTCTC (protein concentration 10 nM)	149
TAAATAAATAAACACTTTAGCACATTGACTTTAGAG (protein concentration 10 nM)	111
CTCGCGGCGCACTCCCAGAGGCTGGGGGGCCGGGGC (protein concentration 10 nM)	183
CAGGAGAAATATGAGATTAAGAACACATGATGTTAA (protein concentration 10 nM)	123
CTATAGTATGTCAAAACCACAAAGACAATGTGCAGC (protein concentration 1 nM)	466
CAGGTGGATGACTCAGCTGGAGAACAAAGTGGCTTC (protein concentration 10 nM)	122
CCTCGGGGGCCAATGTGTGCCTGTGGTGTGCGATTC (protein concentration 10 nM)	121
CAACCTAACTATAATGCAAATAGGGATTCTTTTTCT (protein concentration 10 nM)	88.5
CGCCAGGGGGAGCAACAGAAATCCACACCAGGGAAG (protein concentration 10 nM)	173
GCAAAGCGGGCGAGTGGCCTGGAGAGAGGGAGCAGC (protein concentration 10 nM)	150
TAGGGAATGGTGAGCTGTGGTTTGTGGCTTCATGGA (protein concentration 1 nM)	443
CCATTAGTTCATCTTACACTCTGCCCTTTAACGTGG (protein concentration 10 nM)	127
TATAAGGGGCTTTTCCCCTTTGGCTCAGCACTTCTC (protein concentration 10 nM)	116
CCATCGATGAAAAGGCTGCTATCTCTCGCTGATGGG (protein concentration 10 nM)	139
CAAAATGCTTAAAAGGTAACTTGACTCTTTGTTTGG (protein concentration 10 nM)	123
GGCTCCTATATTAAAATTGGTATTAGTAGACAATGT (protein concentration 10 nM)	131
TCAGCAGCTCGTGCTGCTTGAAGTGCTGGGGGCGAG (protein concentration 10 nM)	153

Sequence	TF binding intensity
CCCTAAGCGCCTGCGCACATTTGCGCATCGCTCTGC (protein concentration 10 nM)	109
GTTTATTGCCCACAACATGTCAGGCACAGTGGGAAG (protein concentration 10 nM)	132
CTTGACAGAGGTATGTGCTAGGATTGAATATGTGGG (protein concentration 10 nM)	131
ATGGCTGGGTCAGAGCGGCCTGTCAGCCCGGCTGGA (protein concentration 10 nM)	98
GAAGCCAGTGAGCCAGGAGTGCTGATTGGTTAGGGA (protein concentration 10 nM)	107
AAATAAATTCTTGTCTGGGGCCGACATCTGTGTGGA (protein concentration 10 nM)	119
TGCCGTGTACTTGATCTTGTCCCACAGAATCACCTG (protein concentration 10 nM)	112
CAGAAGTTATAATAATTAATGATATCATTCAGTGTG (protein concentration 10 nM)	118
GTGAAACCAGGGCACAGGTAGAAATCCCTAGAGCAG (protein concentration 10 nM)	138
TGCCAGGGTGTAATTTTTCCCACTTTCACCTCCTTC (protein concentration 10 nM)	128
AGGCATAACAGAAAAACCTCAACTTAAATAGTGCTG (protein concentration 1 nM)	626
ATAAGCCAATTTTTTTTACATTTATGAAATGAGAGA (protein concentration 10 nM)	105
TATCTTTATCATGATCCATTAAAGATGACAGAACTA (protein concentration 10 nM)	127
AGAGCCACAGTGTGGCTTGGCTGGTAAATTATTTGT (protein concentration 10 nM)	109
TTTCTTCACACCACAAGCAGAGAGCAGCGAGAGAGA (protein concentration 10 nM)	136
CTGCTGGGTGGAGTGTGGACAAGCGGCCTTTGCATC (protein concentration 10 nM)	150
TAAGTATTAAGAGTTGCAACACTCTAATCAAGGATA (protein concentration 10 nM)	102
